For 17 compounds, activity, negative = inhibition results are on record in PubChem BioAssay (NCATS).

Inconclusive results are not listed. Active and inactive are the calls of the source. Calls follow the shape of the dose curve; as a rule, active = well fitted curve in either direction with a large enough effect (not every such curve was filed as active); inconclusive = small, poorly fitted or top-dose-only effect, or another doubt; inactive = flat fitted curve, though single readings scatter.
% is scaled to controls: 0 for no effect and ±100 for the full control effect.

The assay in a line: Stat Signaling Pathway (AID 446).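 Also: ME-180 cervical cancer cells given 40 pM IL-6 alongside compound; SIE-controlled beta-lactamase reporter measured as 460/530 nm FRET emission ratio.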 The settings on record: ME-180 (cervical carcinoma) SIE beta-lactamase reporter, IL-6 stimulated, 5 h; at 17.2 µM (top of the series) unless noted. An outline of the steps: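 Normalization used AC90 stimulation (300 pM IL-6) and AC90 inhibition (125 nM pan-JAK inhibitor at 40 pM IL-6). The underlying signal is SIE-driven beta-lactamase in ME-180 cells after 5 h IL-6 exposure with compound.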
`COc1ccc(C2=Nn3c(nnc3-c3ccccc3)SC2)cc1OC`: the activity, negative = inhibition is 3.68% (inactive). Regarding `CCOC(=O)C1=C(C)N=C2SC(C)C(=O)N2C1c1cccc(F)c1` (configuration not stated), the activity, negative = inhibition is 1.84% (inactive). With `COc1ccc(-n2ncc3c(NCCCn4ccnc4)ncnc32)cc1` the figure was -5.95% (inactive); with `COc1cc(C2Nc3cccc4cccc(c34)N2)cc(OC)c1OC(C)=O`, 9.71% (inactive); with `Cc1sccc1C1C(C#N)=C(N)SC(N)=C1C#N`, -25.4% (inactive). `CCN(CC)S(=O)(=O)c1cccc2c(N(C)C)cccc12`: the activity, negative = inhibition was 19% (inactive). As for `COc1ccc2[nH]cc(C(=O)CN(C)CCc3ccc(OC)c(OC)c3)c2c1`, the activity, negative = inhibition is 6.57% (inactive). `CC(=O)c1cc(C#N)c(SCC(=O)C(C)(C)C)nc1C`: the activity, negative = inhibition was 12.6% (inactive).

With `CCSc1nnc(N(CCC#N)CCC#N)s1`, the activity, negative = inhibition was -1.67% (inactive). Next, `CCOc1ccc(Cc2nc(N)nc(N)n2)cc1`: 8.67% (inactive); `Clc1ccc(-c2cn3c(n2)CCC3)cc1`: 7.31% (inactive). On to `COC(=O)CSc1nnc2n(-c3ccc(OC)cc3)c(=O)c3c4c(sc3n12)CCCCC4`, for which the activity, negative = inhibition was 5.65% (inactive). For `Nc1ncnc2nc(SCc3ccccc3)[nH]c12`, the activity, negative = inhibition is -9.74% (inactive). For the compound `COc1cccc(C2/C(=C(/O)c3cnn(-c4ccccc4)c3C)C(=O)C(=O)N2CCN(C)C)c1` (configuration not stated), the activity, negative = inhibition was -11.2% (inactive).

As to `CC(C)COc1nc2ccccc2nc1C(C#N)C(=O)NC1CCCCC1` (configuration not stated), the activity, negative = inhibition is 5.36% (inactive). On to `CCN(CC)c1nc(N2CCOCC2)c(C#N)c2c1CN(C)CC2`, for which the activity, negative = inhibition was 9.24% (inactive).

Regarding `Cc1nn2c(-c3ccc(Cl)cc3)nnc2s1`, the activity, negative = inhibition is 14.5% (inactive).
